HP1b chromo inh: HTS for Inhibitors of HP1-beta Chromodomain Interactions with Methylated Histone Tails; Chromobox protein homolog 1 (Homo sapiens), P83916; AlphaScreen HP1-beta / biotin-H3K9me3 peptide binding; Potency, µM (doses to about 114 µM), inactives show top-dose activity change, negative = inhibition, actives largely listed as inhibitors; 390,000 tested, 0.56% active; AID 540317, 2011; also: potency is read from the fitted curve at half-maximal effect; nearly all actives have a fitted effect of over 70% in size
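HP1-beta protein (50 nM final) preincubated 30 min at room temperature with biotinylated H3(1-18)K9me3 peptide (50 nM) in PBS pH 7.4, 0.01% Tween-20, then compound added for 30 min. AlphaScreen streptavidin donor/nickel chelate acceptor beads (10 ug/mL final), 30 min dark, luminescence read.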
PLK1 PBD block: qHTS for Inhibitors of PLK1-PDB (polo-like kinase 1 - polo-box domain): Primary Screen. AID 720504, 2013. 360,000 tested, 2.8% active. Plk1 PBD binding of FITC phosphopeptide, fluorescence polarization. Potency, µM, for inactives: max response, negative = inhibition, usual class: inhibitors. Serine/threonine-protein kinase PLK1 (Homo sapiens), P53350; also: potency is read from the fitted curve at half-maximal effect; series mostly up to about 57 µM; % is scaled to controls: 0 for no effect and ±100 for the full control effect; nearly all actives have a fitted effect of over 65% in size
G9a block: qHTS Assay for Inhibitors of Histone Lysine Methyltransferase G9a. Potency, µM (doses to about 102 µM), without a hit: at the top dose activity, negative = inhibition, actives largely listed as inhibitors. 350,000 tested, 8.8% active. Histone-lysine N-methyltransferase EHMT2 (Homo sapiens), Q96KQ7. AID 504332, 2011. G9a H3K9 monomethylation, AlphaScreen, 2 h; also: potency is read from the fitted curve at half-maximal effect; % is scaled to controls: 0 for no effect and ±100 for the full control effect; nearly all actives have a fitted effect of over 75% in size
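Chemiluminescent proximity detection of H3K9 monomethylation, read after 10 min bead incubation in the dark. Reaction: 20 nM G9a, 500 nM biotin-H3K9 peptide, 20 uM SAM cofactor, 2 h, room temperature, following 15 min enzyme-compound preincubation.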
PI5P4Ka inh: qHTS for Inhibitors of phosphatidylinositol 5-phosphate 4-kinase (PI5P4K) | Phosphatidylinositol 5-phosphate 4-kinase type-2 alpha (Homo sapiens), P48426 | PI5P4Kalpha enzyme, ADP-Glo luminescence, 60 min; hits give low values | max response, % | 330,000 tested, 1.2% active | AID 652105, 2013; active = max response of -50% or lower; inconclusive = between -30% and -50%; inactive = -30% or higher; also: value at the top dose of about 77 µM; % is scaled to controls: 0 for no effect and ±100 for the full control effect
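Human PI5P4Kalpha with substrate in 0.038 M HEPES pH 7.4, 0.28 mM EGTA, 0.1% CHAPS, 5% DMSO; reaction started with 5 microM ATP (final), 60 min at room temperature. ADP formed read by ADP-Glo luminescence.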
BAZ2B inh: qHTS Assay for Inhibitors of BAZ2B; Bromodomain adjacent to zinc finger domain protein 2B (Homo sapiens), Q9UIF8; AlphaScreen BAZ2B-H3K14Ac peptide displacement; Potency, µM (titrated, usually from 114 µM), without a hit: at the top dose activity change, negative = inhibition, actives largely listed as inhibitors; 360,000 tested, 4.4% active; also: potency is read from the fitted curve at half-maximal effect; % is scaled to controls: 0 for no effect and ±100 for the full control effect; nearly all actives have a fitted effect of over 60% in size
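Multi-concentration screen (max 110 uM) measuring displacement of acetylated histone H3 peptide from BAZ2B by AlphaScreen, using 50 nM protein, 50 nM peptide and 10 ug/mL streptavidin donor plus Ni-chelate acceptor beads.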
JMJD2A Tudor: qHTS Assay for Inhibitors of JMJD2A-Tudor Domain | 390,000 tested, 4.4% active | Lysine-specific demethylase 4A (Homo sapiens), O75164 | AlphaScreen JMJD2A-Tudor / H3K4me3 peptide binding | Potency, µM (series often up to 114 µM), without a hit: at the highest dose activity change, negative = inhibition, hits mostly inhibitors | AID 504339, 2011; also: potency is read from the fitted curve at half-maximal effect; % is scaled to controls: 0 for no effect and ±100 for the full control effect; nearly all actives have a fitted effect of over 50% in size
An asterisk follows results filed as active; u = inconclusive; x = no result given; [ ] = remark or other dose. Compounds with a hit are over-represented: about 12% of the library has one in this group of screens. Unless noted, calls follow the shape of the dose curve; as a rule, active = well fitted curve in the direction sought with a large enough effect; inconclusive = small, poorly fitted or top-dose-only effect, or another doubt; inactive = no such curve, though single readings can be large; an effect the other way counts as inactive or inconclusive.

SMILES | HP1b chromo inh | PLK1 PBD block | G9a block | PI5P4Ka inh | BAZ2B inh | JMJD2A Tudor
CCCCCn1c(=O)[nH]c2cc(C(=O)Nc3cc(OC)cc(OC)c3)ccc2c1=O | 18% | x | 2%[59 µM] | x | -1% | -13%
O=C(O)CN1C2=NCCCN2c2ccccc21 | 14% | -11% | u | 9 | -25% | 5%
COc1cc(/C=C2\CC/C(=C\c3cc(OC)c(O)c(OC)c3)C2=O)cc(OC)c1O | u | 4.7µM* | 2.5µM* | u | 50µM* | 45µM*
Cc1ccc(-c2n[nH]c(=S)n2C)cc1Cl | -32% | u | u | -7 | 0% | 3.2µM*
COCCNCCCOc1ccc(Br)cc1Cl | u | -10% | 10µM* | 7 | u | 3.2µM*
CCc1ccc(NC(=O)CSc2nc3c([nH]c4ccccc43)c(=O)n2C)cc1 | 26%[57 µM] | x | 8%[59 µM] | x | 3% | -9%
O=C1NC(=O)/C(=C/c2ccccc2Oc2ccc(Cl)cc2)S1 | 25% | u | -48%[59 µM] | -5 | 2% | -3%
COc1ccc([C@H]2/C=C\CN(Cc3ccc(N(C)C)cc3)[C@@H](C)C(=O)N2Cc2ccc(F)cc2)cc1 | u | -14% | x | 12 | x | 18µM*
O=C(CNS(=O)(=O)c1ccc(Cl)cc1)NNC(=O)c1cccnc1 | 40% | 9.5µM* | u | 0 | x | 2%
CCSc1ccccc1C(=O)NCc1ccco1 | 5% | -8% | 10µM* | x | 0% | -23%
Cc1cc(N2CCN(C)CC2)nc2ccc(NC(=S)NCCCN3CCc4ccccc4C3)cc12 | -7% | -3% | 40µM* | -1 | u | -26%
COc1ccccc1N1CCN(CCc2n[nH]c(=S)n2-c2ccccc2)CC1 | 2% | -5% | u | x | 50µM* | 18µM*
O=C(CCN1C(=O)c2ccccc2C1=O)Nc1ccccc1C(F)(F)F | 38% | -14% | 45µM* | 0 | 1% | -10%
Cc1nn(-c2ccc(F)cc2)c(-n2cccc2)c1C(=O)N1CCN(c2ccc(F)cc2)CC1 | 22% | x | -35%[59 µM] | x | u | -24%
COc1ccc(N2CCN(C(=O)c3oc4ccccc4c3NC(=O)c3ccccc3OC)CC2)cc1 | 14% | x | 5.6µM* | x | -18%[57.1 µM] | u
CCN1CCN(C(C)C(=O)Nc2c(C)n(C)n(-c3ccccc3)c2=O)CC1 (stereo not drawn) | u | -4% | 11µM* | -2 | 50µM* | 7.9µM*
CNC(=O)C1CCC(Cn2c(=O)c3sccc3n(CC(=O)Nc3cc(F)ccc3F)c2=O)CC1 (stereo not drawn) | 62% | x | 7%[59 µM] | x | 0% | 2%
O=C(NNC(=O)c1ccccc1O)c1ccc(Cl)c(S(=O)(=O)N2CCc3ccccc32)c1 | 10% | 1% | 2% | u | -2% | u
COCCCN1C(=O)C(O)=C(C(=O)c2ccco2)C1c1ccccc1 (stereo not drawn) | 11% | 0% | 10%[12.7 µM] | 2 | u | 50µM*
O=C(/C=C/c1ccccc1)NCCO | x | x | -9%[12.7 µM] | x | x | x
Cc1nn(-c2ccccc2)c2c1N(CC(=O)N1CCN(c3ccccc3F)CC1)C(=O)CS2 | -11% | x | 4%[59 µM] | x | u | -22%
Cc1cn([C@H]2C[C@H](O)[C@@H](CNCc3ccc(F)c(N4CCOCC4)c3)O2)c(=O)[nH]c1=O | x | 2% | x | 1 | x | x
O=C(Nc1cccc(F)c1)N1CCC2(CC1)CCN(C(=O)c1cc(C(F)(F)F)cc(C(F)(F)F)c1)CC2 | x | x | 0%[12.7 µM] | x | x | x
Cc1ccc(NC(=O)CSc2nc3c(oc4ccccc43)c(=O)n2-c2ccc(F)cc2)c(C)c1 | 38% | x | 7%[59 µM] | x | -1% | 3%
